Rango dissoc inh: qHTS Assay for Inhibitors of RanGTP induced Rango (Ran-regulated importin-beta cargo) - Importin beta complex dissociation | Biochemical FRET Rango-importin beta, RanGTP-induced dissociation | hit rate 0.071% among 340,000 | Snurportin-1 (Homo sapiens) + GTP-binding nuclear protein Ran (Homo sapiens) + Importin … | Potency, µM (doses to about 46.1 µM), for the others: at the highest dose activity change, negative = inhibition; note: % of control where 0% means no effect; nearly all actives have a fitted effect of over 45% in size
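Quantitative HTS using a FRET biosensor: 0.1 uM Rango, 0.25 uM importin beta, 0.6 uM Ran, 2 mM GTP, 0.2 uM RCC1 final, PBS with DTT, Tween-20 and BSA. Post-read taken 45 min after Ran addition.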
ASM inhibitor: Inhibitors of Secretory Acid Sphingomyelinase (S-ASM): qHTS; Sphingomyelin phosphodiesterase (Homo sapiens), P17405; placental ASM, HMU-PC fluorogenic substrate, 60 min; Potency, µM (series often up to 57.5 µM), without a hit: top-dose activity change, negative = inhibition, usual class: inhibitors; hit rate 0.006% among 340,000; AID 504937, 2011; active = well fitted inhibition curve with a large enough effect; inconclusive = small, poorly fitted or top-dose-only effect; inactive = no such curve, though single readings can be large or run the other way
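qHTS format. ASM enzyme prepared from human placenta hydrolyses the fluorogenic substrate HMU-PC0 (9 uM final) over 60 min at 37 °C after a 10 min compound preincubation.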
gsp antag: qHTS for Antagonists of gsp, the Etiologic Mutation Responsible for Fibrous Dysplasia/McCune-Albright Syndrome: qHTS. gsp-mutant cells, cAMP HTRF, 30 min. Potency, µM (highest dose often 76.9 µM), inactives show at the highest dose activity change, negative = inhibition, most hits filed as inhibitors. hit rate 0.4% among 340,000; calls by dose curve; cell line not stated here;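 note: intracellular cAMP measured with PDE inhibitor Ro 20-1724 present during compound exposure; % is set by controls: 0 for no effect and ±100 for the full control effect; nearly all actives have a fitted effect of over 65% in size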
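Cells in G418 medium, seeded 16-24 h, 37C; buffer exchange to DPBS + 1 mM CaCl2, 0.5 mM MgCl2, 0.05% BSA; cpds in DMSO + […] (300 uM stock), 30 min 37C; HTRF cAMP detection.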
Rango-impB inh: qHTS Assay for Inhibitors of Rango (Ran-regulated importin-beta cargo) - Importin beta complex formation. Rango CFP/YFP FRET sensor + importin beta, 45 min. Potency, µM (top dose mostly 92.2 µM), for the others: top-dose inhibition of complex formation. hit rate 0.031% among 340,000. Importin subunit beta-1 (Homo sapiens), Q14974;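 note: 0% = DMSO wells and 100% = buffer wells lacking importin beta; nearly all actives have a fitted effect of over 15% in size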
Target sequence (Q14974 whole entry, looked up): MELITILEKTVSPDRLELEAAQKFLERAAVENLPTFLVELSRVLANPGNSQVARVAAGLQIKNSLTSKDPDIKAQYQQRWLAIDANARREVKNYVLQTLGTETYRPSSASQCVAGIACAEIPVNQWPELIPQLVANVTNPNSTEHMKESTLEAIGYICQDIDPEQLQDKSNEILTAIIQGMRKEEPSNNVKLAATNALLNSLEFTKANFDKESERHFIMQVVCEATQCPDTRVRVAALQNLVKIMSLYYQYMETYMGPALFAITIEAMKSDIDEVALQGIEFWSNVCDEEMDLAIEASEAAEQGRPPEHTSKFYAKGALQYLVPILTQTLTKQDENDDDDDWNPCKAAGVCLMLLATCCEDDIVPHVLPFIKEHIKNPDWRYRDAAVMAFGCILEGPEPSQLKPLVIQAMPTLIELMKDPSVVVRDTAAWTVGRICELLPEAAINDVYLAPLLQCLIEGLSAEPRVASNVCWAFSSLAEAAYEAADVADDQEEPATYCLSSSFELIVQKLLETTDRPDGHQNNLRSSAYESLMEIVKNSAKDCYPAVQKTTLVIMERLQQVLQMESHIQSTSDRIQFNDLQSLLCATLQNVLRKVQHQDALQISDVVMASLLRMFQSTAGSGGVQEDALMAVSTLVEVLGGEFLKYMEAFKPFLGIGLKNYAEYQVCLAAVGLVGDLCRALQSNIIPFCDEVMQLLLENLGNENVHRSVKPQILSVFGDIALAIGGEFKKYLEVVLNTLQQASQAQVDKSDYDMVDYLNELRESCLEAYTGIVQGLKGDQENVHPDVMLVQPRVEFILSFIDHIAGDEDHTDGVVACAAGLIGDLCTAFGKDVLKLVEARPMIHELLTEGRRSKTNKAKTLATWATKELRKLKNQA
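Inhibition scored from the CFP 486 nm/YFP 530 nm FRET ratio 45 min after adding 0.125 microM importin beta to 50 nM Rango biosensor preincubated 5 min with compound (room temperature, PBS with DTT, Tween-20, BSA). No-importin wells as positive control.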
gsp ag: qHTS for Agonist of gsp, the Etiologic Mutation Responsible for Fibrous Dysplasia/McCune-Albright Syndrome: qHTS; gsp mutant cells, cAMP HTRF, 30 min; Potency, µM (highest dose often 76.9 µM), for inactives: at the top dose activation (cAMP increase), usual class: activators; hit rate 0.13% among 340,000; active = well fitted activation curve with a large enough effect; inconclusive = small, poorly fitted or top-dose-only effect, or another doubt; inactive = no such curve, though single readings can be large or run the other way; cell line not stated here;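 note: phosphodiesterase inhibitor Ro 20-1724 added with compounds to block cAMP breakdown; nearly all actives have a fitted effect of over 60% in size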
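Cells in DMEM/10% FBS with G418 were pretreated with compounds in DMSO plus […] (300 uM stock) for 30 min at 37C. cAMP was measured by HTRF (cAMP-d2 plus anti-cAMP antibody-K) after 30 min at room temperature.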
Starred values were filed as active, the others as inactive; [ ] = another dose, or the depositor's remark. An excerpt weighted towards active compounds, which were near 0.67% of everything screened. Unless noted, calls come from the whole dose curve. Potency is the fitted concentration of half-maximal effect.

For O=C(C1=C[C@@H](c2ccc(C(F)(F)F)cc2)C[C@@H](OCc2ccc(CO)cc2)O1)N1CCN(Cc2ccccc2)CC1 the results were Rango dissoc inh 1%, ASM inhibitor -6%, gsp antag -11%, Rango-impB inh 1% and gsp ag 11%.
For CCCOc1ccc(/C=N/Nc2cccc([N+](=O)[O-])c2)c(O)c1 the results were Rango dissoc inh 10%, ASM inhibitor -5%, gsp antag 5%, Rango-impB inh 1% and gsp ag -1%[15.4 µM].
CC(C)(CC(=O)O)CC(=O)N1CCN(c2nc3cc(Cl)ccc3s2)CC1 was read as Rango dissoc inh 10%, ASM inhibitor -5%, gsp antag -19%, Rango-impB inh 2% and gsp ag -3%[15.4 µM].
Screening Nc1nonc1-n1nnc(C(=O)N/N=C/c2ccc(F)cc2)c1-c1ccc2c(c1)OCO2 returned Rango dissoc inh -6%, ASM inhibitor 4%, gsp antag 0%, Rango-impB inh -1% and gsp ag 31%.
`Cc1ccc(-c2nn(-c3ccccc3)cc2/C=N/NC(=O)c2ccc(Br)o2)cc1` gave Rango dissoc inh inconclusive, ASM inhibitor -6%, gsp antag 32µM*, Rango-impB inh -2% and gsp ag 0%.
CCN(CC)S(=O)(=O)c1cc([N+](=O)[O-])ccc1NNC(=O)Nc1ccc(F)cc1 was read as Rango dissoc inh -6%, ASM inhibitor -13%, gsp antag 50µM*, Rango-impB inh -1% and gsp ag 11%.
`CC(=O)O[C@H]1[C@H](O)[C@H](Oc2c(O)c(C)c3c4c2[C@@H](C)CC[C@@H]4[C@@H](C)C[C@H]3C=C(C)C)O[C@@H](C)[C@H]1O` gave Rango dissoc inh 2%, ASM inhibitor -25%, gsp antag 1% and Rango-impB inh 0%.
CCCCNc1c(-c2ccc(OC)c(SC(C)CC)c2)nc2ccc(C)cn12 (stereo not drawn) was read as Rango dissoc inh inconclusive, ASM inhibitor 235%, gsp antag 28µM* and Rango-impB inh inconclusive.
Cc1c(Cc2ccccc2)c(=O)oc2cc(OCC(=O)N3CCC(C(N)=O)CC3)ccc12 was read as Rango dissoc inh 1%, ASM inhibitor 4%, gsp antag -4% and Rango-impB inh 0%.
COc1ccc2nnc(-c3ccccc3)n2n1 was read as Rango dissoc inh 2%, ASM inhibitor 3%, gsp antag 16%, Rango-impB inh -2% and gsp ag 16µM*.
For Cc1c(Cl)cccc1NC(=O)c1ccccc1-c1ccccc1C(=O)O the results were Rango dissoc inh 1%, ASM inhibitor 2%, gsp antag 4%, Rango-impB inh 1% and gsp ag 27%.
`CSc1nc(N)nc(SCC(=O)Nc2cccc(F)c2)c1C#N` gave Rango dissoc inh -6%, ASM inhibitor -11%, gsp antag 28µM*, Rango-impB inh 4% and gsp ag -2%.
Screening Cc1ccc(C)c(OCCn2cc(/C=C(\C#N)C(=O)NCc3ccco3)c3ccccc32)c1 returned Rango dissoc inh 4.1µM*, ASM inhibitor 63%, gsp antag -3%, Rango-impB inh inconclusive and gsp ag 2%.
For CCOC(=O)c1c(-c2ccc(OC)c(OC)c2)csc1NC(=O)C1CCCO1 (stereo not drawn) the results were Rango dissoc inh -4%, ASM inhibitor 0%, gsp antag 25µM*, Rango-impB inh -2% and gsp ag -4%[15.4 µM].
Screening CCC(C)NC(=O)c1c(N)n(/N=C/c2cccnc2)c2nc3ccccc3nc12 (stereo not drawn) returned Rango dissoc inh 3.3µM*[inhibitor], ASM inhibitor 244%, gsp antag -9%, Rango-impB inh inconclusive and gsp ag 15%.
Screening CCOC(=O)c1cc(-c2ccc(F)cc2)n(CC(=O)Nc2nccs2)c1C returned Rango dissoc inh 26%, ASM inhibitor -15%, gsp antag inconclusive, Rango-impB inh 5% and gsp ag -29%.
For COCCNCCCOc1ccc(C)cc1Br the results were Rango dissoc inh 7%, ASM inhibitor -7%, gsp antag 35µM*, Rango-impB inh 1% and gsp ag -75%.
For S=c1[nH]nc(SCc2ccccc2)c2[nH]cnc12 the results were Rango dissoc inh 0%, ASM inhibitor inconclusive, gsp antag inconclusive, Rango-impB inh 11% and gsp ag 14µM*.
`CCOC(=O)C1CCN(C(=O)c2ccc3nc(-c4ccc(OC)cc4)c(-c4ccc(OC)cc4)nc3c2)CC1` gave Rango dissoc inh 16µM*, ASM inhibitor inactive, gsp antag inconclusive, Rango-impB inh inconclusive and gsp ag 4%.
O=c1[nH]c(=S)[nH]cc1Oc1ccc(Cl)cc1Cl was read as Rango dissoc inh 0%, ASM inhibitor 1%, gsp antag 11%, Rango-impB inh 0% and gsp ag 6.3µM*.
CCN(CC)S(=O)(=O)c1ccc(O)c(NC(=O)c2cc(-c3cc(OC)c(OC)c(OC)c3)nc3ccccc23)c1 was read as Rango dissoc inh 2%, ASM inhibitor -2%, gsp antag 35µM*, Rango-impB inh -4% and gsp ag inconclusive.
Cc1sc2ncnc(N3CCC(C(=O)NNC(=O)COc4cccc(C(F)(F)F)c4)CC3)c2c1C was read as Rango dissoc inh 1%, gsp antag 50µM*, Rango-impB inh 0% and gsp ag 28%.
For O=C(CCN1C(=O)/C(=C/c2cccs2)SC1=S)Nc1cccc(O)c1 the results were Rango dissoc inh -12%, ASM inhibitor -7%, gsp antag 40µM*, Rango-impB inh 1% and gsp ag -39%.
N#C/C(=C\c1cc(Cl)cc(Cl)c1O)C(=O)NC1CCCCC1 was read as Rango dissoc inh 6.5µM*, ASM inhibitor 6%, gsp antag -18%, Rango-impB inh inconclusive and gsp ag -7%.
Screening O=C(NC(NNc1ccc([N+](=O)[O-])cc1)(C(F)(F)F)C(F)(F)F)c1ccccc1Cl returned Rango dissoc inh -9%, ASM inhibitor inconclusive, gsp antag -30%, Rango-impB inh 2% and gsp ag -87%.
For NC(=O)[C@H]1CC2(CC(c3cccc(NC(=O)[C@H]4CCC(=O)N4)c3)=NO2)CN1C(=O)c1cc([N+](=O)[O-])cc([N+](=O)[O-])c1 (stereo partly drawn) the results were Rango dissoc inh -6%, ASM inhibitor -1%, gsp antag 12% and Rango-impB inh -5%.
Screening Cc1ccc(OCC(=O)NNC(=O)C2CCN(c3ncnc4sc(C)c(C)c34)CC2)cc1 returned Rango dissoc inh -6%, ASM inhibitor -3%, gsp antag -25%, Rango-impB inh -3% and gsp ag 38%[15.4 µM].

Screens: PubChem BioAssay, National Center for Advancing Translational Sciences (NCATS)
